KLF5 inh = inhibitors of KLF5 expression. DLD-1 KLF5 promoter-luciferase reporter, luminescence. inhibition, % at 5 µM. actives 0.23% (n = 290,000);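 active = inhibition above a per-plate limit of that plate's mean compound inhibition plus 3 SD, cut at about 60% in these data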;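 also: 0% = DMSO wells and 100% = LY294002 at 200 µM; higher means less KLF5 promoter-driven luciferase light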
Ba/F3 V617F tox = loss of viability in JAK2V617F-driven Ba/F3 cells | Ba/F3 EpoR-JAK2V617F viability, ATP luminescence | actives 1.1% (n = 220,000) | inhibition, % at 5.6 µM;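 active = inhibition above the campaign mean plus 3 SD over all tested compounds, cut at about 24% in these data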;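 also: cytokine-independent growth of Ba/F3 cells driven by EpoR plus mutant JAK2; 0% = DMSO-treated cells and 100% = JAK inhibitor I control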
BaF3 tox = counter-screen for JAK2V617F inhibitors: parental Ba/F3 viability inhibitors; actives 1.1% (n = 220,000); inhibition, % at 5.6 µM; CellTiter-Glo ATP luminescence;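 active = inhibition above a per-campaign cutoff, the mean inhibition of all tested compounds plus 3 SD, cut at about 27% in these data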;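 also: 0% = DMSO wells and 100% = JAK Inhibitor I control wells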
IEC-6 tox = kills IEC-6 intestinal cells in KLF5 counter-screen | IEC-6 cytotoxicity, luminescence viability | inhibition, % at 5 µM | actives 0.78% (n = 290,000) | AID 1825; in the data active = inhibition above about 22%;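 also: 0% = plate median of test compound wells and 100% = cytotoxic reference compound wells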
APP 5UTR inh = APP translation inhibition; SH-SY5Y APP 5'UTR-luciferase reporter, luminescence; inhibition, % at 2 µM; AID 1285; actives 0.82% (n = 190,000);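 active = inhibition above a set limit, derived from the sample mean plus 3 SD, cut at about 45% in these data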
aSyn 5UTR inh = MLPCN primary screen, SNCA 5' untranslated region; alpha-synuclein 5'UTR reporter, inhibitor activity; inhibition, % (tested at 7.5 µM); actives 0.82% (n = 300,000); AID 1813; in the data active = inhibition above about 60%;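 also: H4 neuroglioblastoma cells stably carrying SNCA 5'UTR luciferase fusion; 0% = DMSO wells and 100% = positive control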
* = called active by the depositor; nt = no result given. Rows were chosen to be rich in hits. Some 2.2% of all compounds tested hit in one or more screens of this group.

SMILES	KLF5 inh	Ba/F3 V617F tox	BaF3 tox	IEC-6 tox	APP 5UTR inh	aSyn 5UTR inh
CN1/C(=C\C(=S)Nc2ccccc2)C(C)(C)c2ccccc21	-8	43*	46*	3	11	-53
COc1cc(C)c(C(=O)CC(=O)c2c(C)cc(OC)cc2C)c(C)c1	nt	nt	nt	nt	nt	72*
COc1ccc(CNC(=O)C2CCC(CNS(=O)(=O)c3cccs3)CC2)cc1 (stereo not given)	-6	nt	nt	-7	nt	-4
CCOC(=O)c1c(C)[nH]c(C(=O)N/N=C/c2ccc(Br)cc2)c1C	72*	73*	78*	85*	95*	39
COc1ccc(OC)c(-c2cc(C(=O)N/N=C/c3ccc(F)cc3)c3ccccc3n2)c1	nt	nt	nt	nt	nt	14
COc1cc2c(cc1NC(=O)COc1ccc3ccccc3c1)oc1ccccc12	-2	2	4	0	46*	4
Cc1nc2ccccc2n1CC(=O)NC(C)C1CC2CCC1C2 (stereo not given)	-4	40*	49*	4	-8	-6
CC(C)(O)c1ccccc1CC[C@@H](SCC1(CC(=O)O)CC1)c1cccc(/C=C/c2ccc3ccc(Cl)cc3n2)c1	nt	nt	nt	nt	nt	-48
c1ccc2c(NCCCN3CCOCC3)c3ccccc3nc2c1	-29	-5	3	5	63*	nt
COc1cc(C(C[N+](=O)[O-])c2c(N)n(C)c(=O)n(C)c2=O)ccc1O (stereo not given)	-15	-1	3	-1	-2	-15
O=C(OCCN1CCCCC1)c1ccccc1Cl	4	-2	4	8	7	8
COc1ccc(-n2nnnc2SCC(=O)NCCc2ccccc2)cc1OC	-18	-1	6	-4	-6	7
COc1ccc(-c2csc(NCCc3nc4cc(Cl)c(Cl)cc4n3CCCO)n2)cc1	nt	nt	nt	nt	nt	-43
Cc1cc(-c2ccc(C)c(S(=O)(=O)N3CCN(c4ccccn4)CC3)c2)on1	-15	nt	nt	2	nt	2
COc1ccc(Nc2ccc(N3C(=O)CCCC3=O)cc2[N+](=O)[O-])c(OC)c1	-16	4	9	4	6	29
Cc1cccc(NC(=S)N=Nc2c(O)n(C)c3ccc(S(=O)(=O)N4CCOCC4)cc23)c1	-6	-7	0	-3	66*	83*
CC1=CC(C)(C)N2C(=O)C3(SCC(=O)N3c3ccc(O)cc3)c3cc(C)cc1c32 (stereo not given)	-14	-2	3	-3	3	5
Cc1cc(C(=O)CSc2nnc(-c3cccs3)n2Cc2ccccc2)c(C)n1C	-17	0	3	2	-8	-3
O=C(COC(=O)c1ccccc1)NCCC1=CCCCC1	-26	-7	-1	-8	16	3
COc1ccc2cc(-c3cc(C(=O)O)c4ccccc4n3)ccc2c1	41	13	15	3	-84	78*
Cc1cc(C)nc(/N=C(\N)Nc2ccc(F)c([N+](=O)[O-])c2)n1	-30	1	8	4	-22	-124
CC(=O)Nc1ccc(NC(=O)CSCc2ccccc2Cl)cc1	nt	nt	nt	nt	nt	-46
O=C(NNC(=S)Nc1ccccc1Cl)c1ccccc1Br	-127	nt	nt	5	nt	-94
C=CC(C)(C)c1c(O)c(CC=C(C)C)c(O)c2c(=O)c3ccc(O)c(O)c3oc12	nt	nt	nt	nt	nt	73*
CCOC(=O)c1cnc2ccc(OCC)cc2c1NCc1cccnc1	-27	16	0	6	-9	-43
SMILES	KLF5 inh	Ba/F3 V617F tox	BaF3 tox	IEC-6 tox	APP 5UTR inh	aSyn 5UTR inh
COc1ccc(N=Nc2ccc(O)c3ncccc23)cc1	-13	-3	4	10	nt	44
COc1ccc(/C=C/C(=O)Nc2ccc(OC)nc2)cc1	-7	2	1	-6	-4	-46
CC12C(=O)N(c3cccc(OC(=O)c4ccco4)c3)C(=O)C1C1c3ccccc3C2c2ccccc21 (stereo not given)	-16	-3	4	-2	52*	21
Cc1[nH]c2ccccc2c1/C=C/c1nc2ccccc2c(=O)n1CCO	18	0	3	2	18	-62
O=C(NCc1ccc(Cl)cc1)c1cccnc1	-31	6	5	3	11	0
CCN(CC)C1=CC(=[N+]2CCCC2)CC(C)(C)C1	-15	74*	63*	6	-1	-4
CC(Oc1ccc(Cl)cc1Cl)c1nc(-c2ccc(NC(=O)c3ccncc3)cc2)no1 (stereo not given)	-14	1	9	1	-8	-6
COC(=O)C1=C(C)NC(C)=C(C(=O)OC)C1c1ccccc1OCc1c(C)no[n+]1[O-]	-14	32*	35*	15	-9	nt
CC(C)(C)C1=CC(=O)C(=O)C(C(C)(C)C)=C1	-5	-1	2	5	47*	-21
CCC(=O)NC(Cc1ccccc1)c1ccc2c(c1)OCCCO2 (stereo not given)	-36	39*	31*	-3	-11	-11
CC1=CC(=C2C(=O)c3ccccc3C2=O)C=C(C)N1C	-124	3	9	-1	-48	-132
Cc1ccc(S(=O)(=O)Nc2ccc(NC(=O)Nc3ccc(F)cc3F)cc2)cc1	-2	0	7	1	-19	78*
CSCCC(NC(=O)c1ccco1)C(=O)N1CCN(Cc2ccccc2)CC1 (stereo not given)	nt	nt	nt	nt	nt	12
O=C(Nc1cccc(S(=O)(=O)N2CCCCC2)c1)c1ccc([N+](=O)[O-])o1	5	1	-4	11	45*	-268
O=C(CSc1nnc(CNC(=O)c2ccccc2F)o1)NC1CCCC1	-46	nt	nt	-12	nt	-37
Cc1c(C(=O)NC2CCCCC2C)oc2ccccc12 (stereo not given)	-48	nt	nt	6	nt	-18
C/C(=N\NC(=O)c1cc(C)nc2ccccc12)c1ccc([N+](=O)[O-])cc1	-29	0	7	0	6	38
Cc1nn(-c2ccccc2Cl)c(Cl)c1/C=N/Nc1nc2ccccc2s1	15	-1	8	-2	39	69*
Cc1c(C(=O)O)[nH]c2c1C(=O)CC(c1ccccc1)C2 (stereo not given)	-1	-2	2	3	-10	-13
COC(=O)c1[nH]c2c(c1C)C(=O)CC(c1cc(OC)ccc1OC)C2 (stereo not given)	5	3	5	6	0	-29
CCCS(=O)(=O)N1CCCC(c2nc(-c3ccc(OC)cc3)no2)C1 (stereo not given)	-5	-2	4	-3	-9	-6
CC1(C)CC(=O)c2c(O)cc(OCc3ccc([N+](=O)[O-])cc3)cc2O1	8	-4	4	-6	-14	-150
Cc1ccc(NC(=S)N=Nc2c(O)n(C)c3ccc(S(=O)(=O)N4CCOCC4)cc23)cc1	7	2	7	5	69*	75*
CCOc1ccc(OCc2cccc(C(=O)O)c2)cc1	nt	nt	nt	nt	nt	84*
CCCCCCC(=O)Nc1ccc(C(=O)N2CCCC2)cc1	0	-3	4	-1	12	23
CCn1c(=O)cc(OCC(=O)N2CCCCCC2)c2ccccc21	-25	2	3	3	55*	18
O=C(c1ccccc1)N1C(=O)C(c2ccccc2)Oc2ccccc21 (stereo not given)	-9	0	-1	3	nt	82*
N=c1ccn(Cc2cccc(F)c2)cc1	16	71*	66*	-1	nt	17
CC(=O)OC(CC(=O)O)C[N+](C)(C)C (stereo not given)	-6	-2	8	-8	-13	68*
